Screen size: about 5,500 compounds; about 2,000 (36%) were called active. Roughly 18% stayed inconclusive and do not appear here. No stated cut-off is given here; in the data, active means normalized growth mostly below about 0.91 (no sharp cut-off); inconclusive means no clear call, values can overlap the other calls; inactive means mostly above about 0.92. The list shows a part of the results.
Assay: chemical genetic growth profiling, strain panel (AID 1159580);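 further: tested at 20 µM; growth read once vehicle control cultures reached saturation at 30 °C; 1 = growth at the plate median or of vehicle wells; lower values mean less growth of the strain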
Conditions: S. cerevisiae deletion strains, growth OD
[1] = locus YAR019C, strain CDC15, active compounds read low
[2] = locus YBL105C, strain PKC1, active compounds read low
[3] = locus YBR135W, strain CKS1, active compounds read low
[4] = locus YBR136W, strain MEC1, active compounds read low
[5] = locus YBR160W, strain CDC28, active compounds read low
[6] = locus YDL017W, strain CDC7, active compounds read low
[7] = locus YDL028C, strain MPS1, active compounds read low
[8] = locus YDL101C, strain DUN1, active compounds read low
[9] = locus YDL108W, strain KIN28, active compounds read low
[10] = locus YDL132W, strain cdc53, active compounds read low
[11] = locus YDL214C, strain PRR2, active compounds read low
[12] = locus YDR052C, strain DBF4, active compounds read low
[13] = locus YDR054C, strain cdc34, active compounds read low
[14] = locus YDR226W, strain ADK1, active compounds read low
[15] = locus YDR477W, strain SNF1, active compounds read low
[16] = locus YER123W, strain YCK3, active compounds read low
[17] = locus YER133W, strain GLC7, active compounds read low
[18] = locus YFL009W, strain cdc4, active compounds read low
[19] = locus YFL029C, strain CAK1, active compounds read low
[20] = locus YFR003C, strain YPI1, active compounds read low
[21] = locus YFR019W, strain FAB1, active compounds read low
[22] = locus YFR028C, strain CDC14, active compounds read low
[23] = locus YGR040W, strain KSS1, active compounds read low
[24] = locus YGR052W, strain FMP48, active compounds read low
[25] = locus YGR092W, strain DBF2, active compounds read low
[26] = locus YHR030C, strain SLT2, active compounds read low
[27] = locus YHR079C, strain IRE1, active compounds read low
[28] = locus YHR082C, strain KSP1, active compounds read low
[29] = locus YHR205W, strain SCH9, active compounds read low
[30] = locus YIL147C, strain SLN1, active compounds read low
[31] = locus YJL095W, strain BCK1, active compounds read low
[32] = locus YJL128C, strain PBS2, active compounds read low
[33] = locus YJL157C, strain FAR1, active compounds read low
[34] = locus YJR016C, strain ILV3, active compounds read low
[35] = locus YJR066W, strain TOR1 (second series), active compounds read low
[36] = locus YJR066W, strain TOR1, active compounds read low
[37] = locus YKL048C, strain ELM1, active compounds read low
[38] = locus YKL067W, strain YNK1, active compounds read low
[39] = locus YKL101W, strain HSL1, active compounds read low
[40] = locus YKL193C, strain SDS22, active compounds read low
[41] = locus YKL203C, strain TOR2, active compounds read low
[42] = locus YLR113W, strain HOG1, active compounds read low
[43] = locus YLR133W, strain CKI1, active compounds read low
[44] = locus YLR403W, strain SFP1, active compounds read low
[45] = locus YML070W, strain DAK1, active compounds read low
[46] = locus YMR001C, strain CDC5, active compounds read low
[47] = locus YMR205C, strain PFK2 (second series), active compounds read low
[48] = locus YMR277W, strain FCP1, active compounds read low
[49] = locus YNL006W, strain LST8, active compounds read low
[50] = locus YNL020C, strain ARK1, active compounds read low
[51] = locus YNL161W, strain CBK1, active compounds read low
[52] = locus YNL183C, strain NPR1, active compounds read low
[53] = locus YNL207W, strain RIO2, active compounds read low
[54] = locus YNL222W, strain SSU72, active compounds read low
[55] = locus YNL307C, strain MCK1 (second series), active compounds read low
[56] = locus YOL078W, strain AVO1, active compounds read low
[57] = locus YOL136C, strain PFK27, active compounds read low
[58] = locus YOR061W, strain CKA2, active compounds read low
[59] = locus YOR119C, strain RIO1, active compounds read low
[60] = locus YOR231W, strain MKK1, active compounds read low
[61] = locus YOR329C, strain SCD5, active compounds read low
[62] = locus YPL031C, strain PHO85, active compounds read low
[63] = locus YPL153C, strain RAD53, active compounds read low
[64] = locus YPL204W, strain HRR25, active compounds read low
[65] = locus YPL209C, strain IPL1, active compounds read low
[66] = locus YPL256C, strain CLN2, active compounds read low
[67] = locus YPR025C, strain CCL1, active compounds read low
[68] = locus YPR106W, strain ISR1, active compounds read low
[69] = locus YPR111W, strain DBF20, active compounds read low
[70] = strain NNK1, active compounds read low
[71] = strain TSCII, active compounds read low

Measured: normalized growth

Cc1cc(Br)ccc1-n1c(Sc2c([N+](=O)[O-])cc(C(F)(F)F)cc2[N+](=O)[O-])nc2ccccc2c1=O
inactive: [1] 0.99 | [2] 0.985 | [3] 0.984 | [4] 0.978 | [5] 0.988 | [6] 0.989 | [7] 0.983 | [8] 0.988 | [9] 0.984 | [10] 0.994 | [11] 0.892 | [12] 0.989 | [13] 0.985 | [14] 0.981 | [15] 0.933 | [16] 0.901 | [17] 0.933 | [18] 0.986 | [19] 0.986 | [20] 0.986 | [21] 0.952 | [22] 0.994 | [23] 0.938 | [24] 0.945 | [25] 0.968 | [26] 0.972 | [27] 0.922 | [28] 0.997 | [29] 0.879 | [30] 0.984 | [31] 0.88 | [32] 0.915 | [33] 0.927 | [34] 0.987 | [35] 0.885 | [36] 1.06 | [37] 0.946 | [38] 0.943 | [39] 0.93 | [40] 0.982 | [41] 1 | [43] 0.95 | [44] 0.961 | [45] 0.923 | [46] 0.981 | [47] 0.939 | [48] 0.982 | [49] 0.981 | [50] 0.943 | [51] 0.982 | [52] 1.02 | [53] 0.999 | [54] 0.983 | [55] 0.932 | [56] 0.984 | [57] 0.926 | [58] 0.937 | [59] 0.998 | [60] 0.955 | [61] 0.988 | [62] 0.923 | [63] 0.917 | [64] 0.928 | [65] 0.99 | [66] 0.943 | [67] 0.983 | [68] 0.968 | [69] 0.972 | [70] 0.968 | [71] 0.993
active: [42] 0.841

Cc1ccc(S(=O)(=O)CCSC2=CC(=O)CC(C)(C)S2)cc1
inactive: [1] 1.01 | [2] 0.987 | [3] 1 | [4] 1 | [5] 0.998 | [6] 0.998 | [7] 1 | [8] 1 | [9] 1 | [10] 1 | [11] 0.98 | [12] 1 | [13] 0.998 | [14] 0.994 | [15] 0.974 | [16] 0.924 | [17] 0.895 | [18] 0.997 | [19] 1.01 | [20] 0.997 | [21] 0.905 | [22] 0.998 | [23] 0.948 | [24] 0.987 | [25] 1 | [26] 0.987 | [27] 1.06 | [28] 1.08 | [29] 0.988 | [30] 0.997 | [31] 0.948 | [32] 1.02 | [33] 0.973 | [34] 0.999 | [35] 0.892 | [36] 1.04 | [37] 0.985 | [38] 0.987 | [39] 0.995 | [40] 1 | [41] 0.978 | [42] 1.05 | [43] 0.963 | [44] 0.95 | [45] 0.965 | [46] 0.999 | [47] 0.974 | [48] 1 | [49] 0.996 | [50] 0.979 | [51] 1 | [52] 1.02 | [53] 1 | [54] 1 | [55] 0.977 | [56] 0.997 | [57] 0.929 | [58] 0.969 | [59] 0.996 | [60] 0.968 | [61] 1 | [62] 0.961 | [63] 0.959 | [64] 0.912 | [65] 0.998 | [66] 1.09 | [67] 1 | [68] 1.01 | [69] 0.999 | [70] 1.03 | [71] 1
